Bioassay records: PubChem, The Scripps Research Institute Molecular Screening Center
FBW7 activator = human FBW7 E3 ligase activation, primary screen. Q969H0. AlphaScreen FBW7–phospho-cyclin E peptide binding, activator screen. normalized activity (activation), % at 26.1 µM. hit rate 0.13% among 650,000. AID 1259310; in the data active = normalized activity above about 1.9%;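 also: purified mutant Fbw7 with reduced substrate affinity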
TEAD-YAP block = TEAD-YAP interaction inhibition; hit rate 1.4% among 640,000; HEK-TIYL cells, TEAD-Gal4/YAP UAS-luciferase luminescence; inhibition, % at 9.12 µM; in the data active = inhibition above about 32%;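 also: 0% = median of test compound wells and 100% = reference inhibitor wells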
GPR151 activ = activates the human receptor GPR151 | Q8TDV0 | PathHunter beta-arrestin GPR151 cells, luminescence | activation, % at 11.2 µM | hit rate 1% among 650,000 | AID 1508602; in the data active = activation above about 4.9%;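 also: 0% = median of compound wells and 100% = cells with positive control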
MITF primary = human MITF inhibition, primary screen; inhibition, % at 2.6 µM; O75030; AID 1259374; AlphaScreen MITF homodimerization, bead proximity signal; hit rate 0.91% among 650,000; in the data active = inhibition above about 50%;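 also: 0% = vehicle wells with protein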
Target sequence (O75030 whole entry, looked up): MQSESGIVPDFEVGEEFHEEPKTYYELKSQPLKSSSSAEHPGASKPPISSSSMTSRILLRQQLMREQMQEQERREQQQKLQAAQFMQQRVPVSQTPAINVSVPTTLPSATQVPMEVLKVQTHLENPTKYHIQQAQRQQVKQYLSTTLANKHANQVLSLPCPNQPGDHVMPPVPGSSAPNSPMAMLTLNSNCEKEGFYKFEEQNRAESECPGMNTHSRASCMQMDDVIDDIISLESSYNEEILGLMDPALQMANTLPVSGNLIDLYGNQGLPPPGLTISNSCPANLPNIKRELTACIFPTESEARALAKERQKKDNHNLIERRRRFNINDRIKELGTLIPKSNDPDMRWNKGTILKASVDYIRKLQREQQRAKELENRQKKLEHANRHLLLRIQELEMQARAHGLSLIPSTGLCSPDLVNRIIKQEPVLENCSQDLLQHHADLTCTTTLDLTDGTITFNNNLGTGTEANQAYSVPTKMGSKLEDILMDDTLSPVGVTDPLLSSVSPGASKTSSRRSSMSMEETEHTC
MITF inh conf = human MITF inhibition, confirmation; inhibition, % at 2.6 µM; AID 1259372; AlphaScreen MITF homodimerization, biotin/His-MITF beads; shares compounds with MITF primary; hit rate 16% among 4,700;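 active = inhibition above a cutoff derived from the DMSO control wells, cut at about 28% in these data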;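 also: 0% = MITF dimer wells with DMSO only; inhibitors lower the bead chemiluminescence by keeping MITF from dimerizing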
AS interf DR = optically interferes with AlphaScreen signal in dose response | shares compounds with MITF primary | AlphaScreen optical interference counterscreen, cell-free | IC50, µM | hit rate 6% among 480 | AID 1259373; call rule not given here
AlphaScreen intf2 = AlphaScreen optical interference, counter-screen. shares compounds with MITF primary. LysRS AlphaScreen counterscreen, signal interference, triplicate. inhibition, % at 2.6 µM. hit rate 7.6% among 4,700. AID 1259376;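 active = inhibition above a cutoff derived from the DMSO control wells, cut at about 30% in these data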
* marks the source's active call; other numbers are inactive results; · = not tested or not shown. Rows were chosen to be rich in hits. Some 3.5% of all compounds tested hit in one or more screens of this group.

SMILES	FBW7 activator	TEAD-YAP block	GPR151 activ	MITF primary	MITF inh conf	AlphaScreen intf2	others
COC(=O)c1cnn(C(=O)c2ccncc2)c1N	0.1	0.4	-1.8	-2.7	·	·
COc1cccc(OC)c1OCCCCN1CCCC1	0.5	5.8	-0.2	52.5*	-7.8	-10.4
C=CCc1cccc(Cl)c1OCCN1CCNCC1	0.4	7.1	-0.2	55.6*	-14.4	-1.9
COc1ccc2c(c1)nc(SCC(=O)C(C)(C)C)n2C	-0.1	-6.1	-0.1	-0.8	·	·
CCc1ccccc1OCCN1CCN(CC)CC1	-0.2	-3.8	0.7	76.9*	12.0	12.9
COc1cccc(-c2cnc(NCc3ccc(F)cc3F)n2C)c1	0.3	-5.0	2.1	51.0*	-15.5	-4.4
c1ccc(CN2CCN(Cc3cccnc3)CC2)nc1	-0.2	0.0	0.4	74.1*	-18.3	-0.7
CCc1nc(-c2ccccc2)c2ccccn12	0.0	2.3	2.0	55.5*	9.3	13.7
O=C(Nc1ccc2oc(-c3cccc(I)c3)nc2c1)c1ccc(-c2cccc([N+](=O)[O-])c2)o1	0.3	2.4	-1.1	-6.4	·	·
O=S(=O)(N=S(=O)(/C=C/c1ccccc1)c1ccccc1)c1ccccc1 (stereo unspecified)	0.2	34.9*	0.0	84.3*	28.4*	8.8	AS interf DR=>5.36
COc1ccc(C)cc1NC(=O)C(C(C)C)N1C(=O)c2ccccc2C1=O (stereo unspecified)	0.1	5.3	0.0	70.7*	0.3	-1.9
O=C(c1cccc(Cl)c1)N1CCC(N2CCN(c3ccccc3)CC2)CC1	-0.2	6.6	0.1	79.1*	3.7	1.2
CCOC(=O)c1ccc(-c2coc3cc(O)cc(O)c3c2=O)o1	0.1	-10.0	-1.1	16.9	·	·
CN(CC(=O)c1ccc2c(c1)-c1ccccc1C2)Cc1cccnc1	0.0	-12.1	-1.7	1.6	·	·
CCC(C)NCCCOc1ccc(Br)cc1C (stereo unspecified)	-0.3	7.9	2.0	56.9*	-3.4	-2.6
O=C(NC1=NN(c2ccccc2)CC1)c1noc2c1COc1ccccc1-2	-0.1	5.0	-1.2	-1.7	·	·
CCCn1cc(NC(=O)c2ccc(Br)o2)cn1	0.1	-50.8	-2.6	-0.5	·	·
O=C(Cc1ccc2c(c1)OCO2)Nc1cc(Nc2ccccc2C2=NCCN2)c(Cl)cn1	-0.1	10.4	0.4	9.1	·	·
COc1cccc(/C(C)=N/N2CCN(Cc3cccc4ccccc34)CC2)c1	-0.2	8.5	-0.7	2.1	·	·
CCC(C)c1ccccc1OCCNCCN(C)C (stereo unspecified)	0.2	-0.5	1.2	67.3*	58.7*	16.5	AS interf DR=>6.48
COC(=O)C(NCC(=O)NCc1ccc(Cl)cc1)C(C)C (stereo unspecified)	0.2	5.1	-1.4	65.6*	14.8	19.3
CC(=O)C1=C(C)NC(SCC(=O)O)=C(C#N)C1c1ccccc1 (stereo unspecified)	0.0	-7.8	0.3	13.6	·	·
C=CCNc1nc(-c2ccc(O)cc2)cs1	-0.3	-23.3	-0.9	69.7*	4.7	22.3
CCOc1ccc(CN2CCN(Cc3cc(OC)c(O)c(OC)c3)CC2)cc1	0.0	-14.5	3.3	55.6*	1.9	8.3
CCOC(=O)c1ccc(N2C(=O)C(Cl)=C(Nc3ccccc3C(=O)O)C2=O)cc1	0.6	23.3	-1.6	56.4*	-7.6	2.6
SMILES	FBW7 activator	TEAD-YAP block	GPR151 activ	MITF primary	MITF inh conf	AlphaScreen intf2	others
CCn1c2ccccc2c2cc(CN3CCN(S(=O)(=O)CC)CC3)ccc21	0.0	-1.7	-1.1	53.3*	13.9	9.9
O=S(=O)(c1ccc(F)cc1)N1CCN(Cc2cccc3ccccc23)CC1	0.5	-16.0	0.2	82.3*	9.8	9.1
O=C(NC1CCCCCCCCCCC1)c1cccc(C(=O)NC2CCCCCCCCCCC2)c1	0.1	-2.1	-0.3	-4.6	·	·
C=CCc1cccc(C)c1OCCCN1CCCC1	0.7	7.6	-0.2	56.7*	15.9	15.6
CCCOC(=O)C1=C(C)NC(=O)NC1c1cc(OC)c(O)c([N+](=O)[O-])c1 (stereo unspecified)	-0.2	8.3	1.8	7.2	·	·
COc1cccc(C2C(C#N)=C(N)Oc3n[nH]c(-c4ccc5ccccc5c4)c32)c1 (stereo unspecified)	-0.6	-2.0	0.6	-2.8	·	·
O=c1ccc(-c2ccc3cnc(Nc4ccc(-n5cnc(N6CCOCC6)n5)cc4)nc3c2)c[nH]1	0.9	-13.3	-0.5	60.1*	5.0	-2.4
c1ccc(OCCNc2nc(Nc3cccnc3)nc3c2ncn3-c2ccccc2)cc1	-0.1	10.9	2.2	-3.6	·	·
COC(=O)CN(c1ccccc1OC)S(=O)(=O)c1ccc(C)cc1	0.0	-2.1	1.9	-5.4	·	·
O=C(NCc1cccc(C(F)(F)F)c1)C1CCN(c2ccc(Nc3ccccc3)nn2)CC1	-0.1	-0.9	0.7	1.4	·	·
O=C(Nc1cc([N+](=O)[O-])ccc1C(=O)NCCc1ccccc1)c1ccccc1	-0.1	-22.9	0.0	66.9*	7.0	12.9
CC(C)(c1ccc(O)c(N)c1)c1ccc(O)c(N)c1	0.5	-0.5	0.1	73.6*	7.6	33.0*
Cc1ccc(S(=O)(=O)N2CCN(Cc3cccc4ccccc34)CC2)cc1	-0.1	-3.7	-1.5	44.1	·	·
CN(c1ccc(C(=O)NCc2ccccn2)cc1)S(=O)(=O)c1ccc(Cl)cc1	0.0	13.2	0.8	58.1*	-14.2	-2.7
COc1ccc(CCNC(=O)Cc2noc3ccccc23)c(OC)c1	-0.1	7.8	-2.1	1.6	·	·
CC1CCN(C(CNCC(O)COc2ccccc2)c2cccs2)CC1 (stereo unspecified)	-0.3	-1.5	-0.4	69.7*	-20.1	4.3
OC(CNCC(c1ccco1)N1CCCC1)COc1ccccc1 (stereo unspecified)	-0.3	5.9	-1.9	53.7*	-4.2	1.1
Oc1c(Br)cc(CN2CCCCC2)c2cccnc12	-1.0	65.8*	-0.5	92.5*	112.0*	100.6*
O=C1c2ccccc2C(=O)N1c1ccccc1	0.0	9.3	-1.8	21.4	·	·
COC(=O)c1ccc(NC(=O)CN2CCC(Cn3c(C)nc4ccccc43)CC2)cc1	-0.1	11.5	0.3	67.8*	4.7	22.0
Oc1ccc(CCNc2nc(Nc3nccc4ccccc34)nc3c2ncn3-c2ccccc2)cc1	0.0	4.8	-2.5	3.6	·	·
CCOC(=O)c1c(Nc2ccccc2N)cc(C)nc1C	0.1	-6.4	0.4	68.3*	-3.2	5.2
CC(=O)Oc1cc(C(=O)OCC(=O)Nc2ccc(C)cc2)cc(OC(C)=O)c1OC(C)=O	-0.5	-5.3	0.7	79.7*	56.1*	16.2	AS interf DR=>7.02
Cc1ccc(-c2nc(NC(=O)c3ccco3)sc2-c2ccccc2)cc1	0.0	-7.0	-0.4	-4.7	·	·
CCCCCn1c(SCC(=O)NCCc2ccccc2)nc2cc(C(=O)N3CCC(C(N)=O)CC3)ccc2c1=O	0.1	1.6	-0.1	-1.5	·	·
O=C(Nc1ccc(Br)cc1)c1ccc([N+](=O)[O-])o1	0.3	9.4	1.4	9.9	·	·
COc1ccc(S(=O)(=O)N2CCn3cccc3C2c2ccccc2F)cc1C (stereo unspecified)	-0.1	2.7	0.2	58.3*	2.5	-0.9
C=CCOc1ccccc1/C=C1/SC(=S)N(CN2CCOCC2)C1=O	-0.1	11.9	3.6	13.2	·	·
CC1CC(C)CN(C2CCN(Cc3ccccc3[N+](=O)[O-])CC2)C1 (stereo unspecified)	-0.2	-4.6	-0.8	57.6*	-0.3	2.7
CCOC(=O)C1CCN(c2nc3cc(Br)ccc3s2)CC1	0.2	-11.2	-6.2	14.7	·	·
